Results filed as inconclusive are left out. Active and inactive are the calls of the source. The calls were made as follows: active = hit-call score of the fitted dose curve at least 0.9, where 1 is the maximum; inconclusive = response in the unintended direction; inactive = score below 0.9.

Sequence of AR (gene 367) (P10275 whole entry, looked up): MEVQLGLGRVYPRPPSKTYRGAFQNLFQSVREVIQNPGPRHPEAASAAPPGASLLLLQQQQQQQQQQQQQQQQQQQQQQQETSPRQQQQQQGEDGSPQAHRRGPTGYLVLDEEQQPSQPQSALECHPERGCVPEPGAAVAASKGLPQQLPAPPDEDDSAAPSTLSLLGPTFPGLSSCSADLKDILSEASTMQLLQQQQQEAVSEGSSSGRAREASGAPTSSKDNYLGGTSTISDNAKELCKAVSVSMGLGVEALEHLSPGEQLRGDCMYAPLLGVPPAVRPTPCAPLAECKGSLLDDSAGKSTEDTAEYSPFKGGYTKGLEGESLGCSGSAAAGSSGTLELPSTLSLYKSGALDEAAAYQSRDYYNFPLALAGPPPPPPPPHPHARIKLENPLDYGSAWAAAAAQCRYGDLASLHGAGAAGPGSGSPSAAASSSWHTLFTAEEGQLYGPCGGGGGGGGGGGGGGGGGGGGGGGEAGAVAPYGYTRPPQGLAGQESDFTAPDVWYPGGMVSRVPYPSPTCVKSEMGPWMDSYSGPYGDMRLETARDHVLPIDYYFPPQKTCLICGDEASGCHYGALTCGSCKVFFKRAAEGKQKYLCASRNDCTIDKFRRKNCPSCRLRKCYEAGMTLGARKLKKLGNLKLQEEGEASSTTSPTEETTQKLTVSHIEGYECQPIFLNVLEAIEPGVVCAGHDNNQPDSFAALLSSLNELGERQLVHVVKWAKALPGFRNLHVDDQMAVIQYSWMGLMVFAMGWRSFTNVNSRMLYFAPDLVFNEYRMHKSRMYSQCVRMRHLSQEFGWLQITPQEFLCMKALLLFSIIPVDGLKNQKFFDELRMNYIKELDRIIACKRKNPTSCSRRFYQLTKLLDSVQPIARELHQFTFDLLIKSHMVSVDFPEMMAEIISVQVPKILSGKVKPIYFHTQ

This assay has as its target AR (gene 367) (UniProt P10275). Description: ACEA_AR_antagonist_80hr: ACEA Biosciences xCELLigence Real-Time Cell Analysis on Androgen Receptor Antagonism for Proliferation (AID 2283787). On the procedure: ACEA_AR_antagonist is a cell-based, single-readout assay that uses 22Rv1, a human prostate cancer cell line, with measurements taken at 80 hours after chemical dosing in a 384-well plate, although TO5 and TO6 (mc0.srcf) used a 96-well plate. Differences in plate size can be ignored given data normalization.ACEA_AR_antagonist_80hr is one of two assay component(s) measured or calculated from the ACEA_AR assay. It is designed to make measurements of real-time cell-growth kinetics, a form of growth reporter, as detected with electrical impedance signals by Real-Time Cell Electrode Sensor (RT-CES) technology.Data from the assay component ACEA_AR_antagonist_80hr was analyzed in the positive analysis fitting direction relative to DMSO as the negative control and baseline of activity. Using a type of growth reporter, measures of the cells for loss-of-signal activity can be used to understand the signaling at the pathway-level as they relate to the gene AR. Furthermore, this assay endpoint can be referred to as a primary readout, because this assay has produced multiple assay endpoints where this one serves a signaling function. To generalize the intended target to other relatable targets, this assay endpoint is annotated to the nuclear receptor intended target family, where the subfamily is steroidal.
The xCELLigence system Multi-E-Plate stations were used to measure the time-dependent response to chemicals. Each compound was tested in an eight-point, 1:4 serial dilution series starting at a maximum final concentration of 100 uM. A maximum starting concentration of 0.5% DMSO was present in the 100 uM chemical samples and was diluted along with the test article dilution series. The screen was performed in biological duplicate using two separate, 96-well, E-Plates 96 for each dilution series (n = 2). Positive controls (MG132 and testosterone) and a negative control (assay media) were tested in quadruplicate on each testing plate. […] Reference compounds were tested with 8 concentrations with 1:5 serial dilutions. All screening was carried out by ACEA Biosciences, Inc. (San Diego, CA). 22Rv1 cells purchased from ATCC were maintained in media supplemented with 10% fetal bovine serum (FBS). Before screening, 22Rv1 cells were preconditioned in assay medium. Cells were then detached and seeded in E-Plates 96 in assay medium. After overnight monitoring of growth once every hour, compounds were added to […] cells and remained in the medium until the end of the experiment. Cellular responses were then recorded once every 5 min for the first 5 h, and once every hour for an additional 100 h.
As usually defined, the AC50 is the concentration at which the activity in the assay is half-maximal. Turning to `CC(C)(OOC(C)(C)c1ccccc1)c1ccccc1`, the AC50 was 26.6 µM (active).
The same measure, in the same setting: as for `COC(=O)Nc1nc2ccccc2[nH]1`, the figure is 19.6 µM (active).
As to `O=C(Nc1ccccc1)c1ccccc1I`, the outcome was inactive.
As to `O=[N+]([O-])C(Br)(CO)CO`, the half-maximal activity concentration (AC50) is 30.6 µM (active).
Still for that read-out and setting: as for `Cc1cc(N=Nc2ccccc2C)ccc1N`, the figure is 52.6 µM (active).
As to `CCNS(=O)(=O)C(F)(F)C(F)(F)C(F)(F)C(F)(F)C(F)(F)C(F)(F)C(F)(F)C(F)(F)F`, the call was inactive.
On the same count and under the same terms, as for `CNC(=O)Oc1cccc2c1OC(C)(C)C2`, the entry is “inactive”.
For the compound `CC(C)(O)c1cnn2c(-c3ccc(F)c(-c4c(F)cccc4C#N)c3)cnc2n1`, the AC50 was 57.9 µM (active).
Turning to `C[N+](C)(C)CC1CO1` (stereo not given), the call was inactive.
Consider `CO[C@@H]1[C@H](OC(=O)NC(=O)CCl)CC[C@]2(CO2)[C@H]1[C@@]1(C)O[C@@H]1CC=C(C)C`, for which the AC50 was 12.6 µM (active).
With `Nc1ccc([N+](=O)[O-])cc1`, the AC50 is 22 µM (active).
In the case of `Nc1ccc(Cl)cc1N`, the concentration at half-maximal activity (AC50) was 50 µM (active).
Regarding `CC(C)N(Cc1ccccc1)C(=O)C(C)(C)C`, the outcome was inactive.
As for `C[C@]12C=CC3=C4CCC(=O)C=C4CC[C@H]3[C@@H]1CC[C@@H]2O`, the compound was called inactive.
Still for that read-out and setting: for `O=C1CCCO1` the value was “inactive”.

For the origin of these results see PubChem BioAssay (EPA / NIEHS).
